Shown is part of a subset that was picked to be rich in hits.
BLM inh: blocks DNA unwinding by human BLM helicase; recombinant BLM DNA unwinding, fluorescence dequenching; Potency, µM (titrated, usually from 56.1 µM), without a hit: top-dose activity change, negative = inhibition, most hits filed as inhibitors; AID 2528; 350,000 tested, 0.2% active; P54132;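 note: plate controls were vehicle for no effect and no enzyme for full effect; nearly all actives have a fitted effect of over 35% in size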
RECQ1 inh-1: RECQ1 (human) helicase inhibition. P46063. RECQ1 DNA unwinding, red fluorescence kinetic read. Potency, µM (series often up to 57.3 µM), for inactives: at the highest dose activity, negative = inhibition, hits mostly inhibitors. 240,000 tested, 0.54% active;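 note: plate controls were vehicle for no effect and no enzyme for full effect; nearly all actives have a fitted effect of over 30% in size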
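RECQ1T1 50 nM; forked duplex (20 bp + 30-nt ss tails) 200 nM, ATP 2 mM final; pH 8.0, 2 mM MgCl2, 2.5 ug/ml poly(dI-dC); 15 min compound preincubation; discontinuous kinetic read over 2 h at RT.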
TDP1 inh: blocks human tyrosyl-DNA phosphodiesterase 1; recombinant TDP1, AlphaScreen DNA substrate cleavage; 350,000 tested, 0.28% active; Potency, µM (series often up to 130 µM), inactives show at the top dose activity change, negative = inhibition, usual class: inhibitors; note: nearly all actives have a fitted effect of over 40% in size
Target sequence (Q9NUW8 whole entry, looked up): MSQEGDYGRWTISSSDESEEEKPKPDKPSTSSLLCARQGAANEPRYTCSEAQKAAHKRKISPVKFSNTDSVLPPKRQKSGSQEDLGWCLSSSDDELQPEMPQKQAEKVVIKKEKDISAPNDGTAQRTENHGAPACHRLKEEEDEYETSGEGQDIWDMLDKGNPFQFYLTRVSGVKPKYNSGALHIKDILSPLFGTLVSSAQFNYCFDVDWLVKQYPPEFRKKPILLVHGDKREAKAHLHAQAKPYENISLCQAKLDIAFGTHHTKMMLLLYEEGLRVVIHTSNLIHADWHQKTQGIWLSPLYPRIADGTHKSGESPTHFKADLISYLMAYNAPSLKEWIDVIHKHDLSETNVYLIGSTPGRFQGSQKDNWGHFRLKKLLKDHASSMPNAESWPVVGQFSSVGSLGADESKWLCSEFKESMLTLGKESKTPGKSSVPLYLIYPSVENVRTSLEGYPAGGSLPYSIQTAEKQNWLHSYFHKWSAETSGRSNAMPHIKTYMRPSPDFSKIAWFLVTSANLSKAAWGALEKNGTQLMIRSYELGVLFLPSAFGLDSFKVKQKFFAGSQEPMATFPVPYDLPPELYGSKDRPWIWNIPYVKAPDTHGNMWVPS
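Recombinant human Tdp1 (E. coli-expressed, 1 nM final) preincubated with compounds 15 min at room temperature, then 5'-biotin/3'-phosphotyrosine-FITC DNA substrate (15 nM final) added for 5 min. AlphaScreen beads (10 ug/ml final) added 10 min; cleavage lowers signal.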
APE1 inh: inhibitors of human APE1 endonuclease | recombinant APE1, TAMRA/BHQ-2 abasic DNA cleavage fluorescence | 350,000 tested, 0.35% active | P27695 | AID 2517 | Potency, µM (doses to about 65.8 µM), for the others: top-dose activity change, negative = inhibition, usual class: inhibitors;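 note: plate controls were vehicle for no effect and reference inhibitor for full effect; nearly all actives have a fitted effect of over 55% in size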
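Step 1: APE1 (0.75 nM) with compound, 15 min RT. Step 2: add 50 nM fluorophore/quencher THF duplex. Step 3: three fluorescence reads 60 s apart (525/598 nm); read 3 minus read 1 = reaction progress.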
L3MBTL1 block: blocks human L3MBTL1. AlphaScreen L3MBTL1–H3K9me1 peptide binding. Q9Y468. AID 485360. 230,000 tested, 0.66% active. Potency, µM (doses to about 57.1 µM), without a hit: at the highest dose activity, negative = inhibition, hits mostly inhibitors; note: nearly all actives have a fitted effect of over 60% in size
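Displacement of a biotinylated histone H3(1-15) peptide monomethylated at Lys9 (75 nM) from L3MBTL1 (50 nM) was measured by AlphaScreen after a 30 min room-temperature compound incubation; cefsulodin titration served as intraplate control.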
KDM4E inh: blocks human JMJD2E demethylase activity; B2RXH2; JMJD2E catalytic domain, FDH-coupled NADH fluorescence (FDH is formaldehyde dehydrogenase); Potency, µM (highest dose often 57.1 µM), inactives show at the highest dose activity change, negative = inhibition, most hits filed as inhibitors; 230,000 tested, 1.6% active; AID 2147; active = well fitted inhibition curve with a large enough effect, not every such curve was filed as active; inconclusive = small, poorly fitted or top-dose-only effect, or another doubt; inactive = no such curve, though single readings can be large or run the other way;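 note: 0% = wells with enzyme and -100% = buffer wells without enzyme; nearly all actives have a fitted effect of over 50% in size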
RECQ1 inh conf: confirmation of human RECQ1 helicase inhibitors; shares compounds with RECQ1 inh-1; RECQ1 helicase DNA unwinding, fluorescence; Potency, µM (top dose mostly 229 µM), for the others: at the highest dose activity change, negative = inhibition, hits mostly inhibitors; 610 tested, 28% active; note: nearly all actives have a fitted effect of over 45% in size
RECQ1 ADP FP: displaces ADP in a fluorescence polarization counter-screen for RECQ1 hits | shares compounds with RECQ1 inh-1 | ADP fluorescence polarization displacement counterscreen | Potency, µM (doses to about 228 µM), for inactives: at the highest dose activity change, negative = inhibition, most hits filed as inhibitors | 530 tested, 27% active | AID 2711; note: nearly all actives have a fitted effect of over 45% in size
RECQ1 inh-2: confirmation of human RECQ1 helicase inhibitors | 1,100 tested, 15% active | recombinant RECQ1 DNA unwinding, red fluorescence | shares compounds with RECQ1 inh-1 | AID 504841 | Potency, µM (highest dose often 119 µM), without a hit: at the highest dose activity, negative = inhibition, usual class: inhibitors; note: nearly all actives have a fitted effect of over 50% in size
Numbers without * were called inactive; i = inactive; ? = inconclusive; . = no result given; [ ] = another dose, or the depositor's remark. Unless noted, calls come from the whole dose curve; as a rule, active = well fitted curve in the direction sought with a large enough effect; inconclusive = small, poorly fitted or top-dose-only effect, or another doubt; inactive = no such curve, though single readings can be large; an effect the other way counts as inactive or inconclusive. Unless noted, % is set by controls: 0 for no effect and ±100 for the full control effect; potency is the fitted concentration of half-maximal effect.

SMILES	BLM inh	RECQ1 inh-1	TDP1 inh	APE1 inh	L3MBTL1 block	KDM4E inh	RECQ1 inh conf	RECQ1 ADP FP	others
Nn1cnnc1N/N=C\c1ccc(-c2ccccc2[N+](=O)[O-])o1	0%	4.5µM*	7%	7%	-13%	4.5µM*	6%[114 µM]	.
CCOC(=O)N/N=C1/C[C@@H](O)[C@@H](O)[C@@H]2[C@@H]3C(=O)N(C(C)(C)C)C(=O)[C@H]3CC[C@H]12	3%[12.4 µM]	-5%[11.5 µM]	4%[21 µM]	12%[12.4 µM]	.	.	.	.
CC1CCC/C(=C\Nc2ccc(O)cc2)C1=O (centres undefined)	-8%	?	4%	-5%	?	?	.	.	RECQ1 inh-2=-28%
C#CCOc1ccc(-c2no[n+]([O-])c2C#N)cc1	.	.	.	-9%	.	.	.	.
C#CCn1c(=NC(=O)c2ccc(S(=O)(=O)N3CCCc4ccccc43)cc2)sc2cc(S(N)(=O)=O)ccc21	-4%	0%	5%	2%	-4%	?	-7%	20%
Cc1ccc(/C=N/NC(=O)c2cc3c(ccc4ccccc43)o2)o1	-2%	.	2%	16%	.	.	.	.
Cc1ccc2onc(CC(=O)N3CCN(c4cc(Cl)ccc4C)CC3)c2c1	-6%	.	4%	.	.	.	.	.
O=C(NC(Cc1c[nH]c2ccccc12)C(=O)O)/C(=C/c1ccc(F)cc1)NC(=O)c1ccccc1 (centres undefined)	-4%	-3%	.	0%	.	-5%	9%	0%
CCn1c(SCC(=O)OC)nc2sc3c(c2c1=O)CCC3	-22%	?	.	?	?	-2%	.	.	RECQ1 inh-2=?
COc1cccc(C(=O)N(Cc2cc3cc(C)ccc3[nH]c2=O)C(C)C)c1	2%	?	3%	0%	4%	?	.	.	RECQ1 inh-2=-10%
Cc1ccc(OCc2ccc(C(=O)Nc3ccc(C(N)=O)cc3)o2)c([N+](=O)[O-])c1	-1%	?	-12%	-4%	5%	24%	.	.	RECQ1 inh-2=?
Cc1ccc(NC(=O)CN2C(=O)S/C(=C\c3cc(C)n(-c4ccc(C(=O)O)cc4)c3C)C2=O)cc1	-10%	?	-10%	4%	-18%	?	.	.	RECQ1 inh-2=?
O=C1NC(=Nc2ccc3ccccc3c2)S/C1=C/c1ccco1	18µM*	?	1%	?	28µM*	-2%	.	.	RECQ1 inh-2=?
Cn1c(-c2ccccc2)cc(=O)c2ccccc21	-1%	i	-3%	-5%	8%	2%	.	.
O=C(O)CCc1ccc(-c2ccc(Br)cc2)n1CC(=O)O	-15%	32µM*	3%	-9%	?	?	.	.	RECQ1 inh-2=?
CCOC(=O)c1cc(C)n(CC2CCC(C(=O)Nc3ccc(OC)cc3)CC2)c1C (centres undefined)	-1%	.	6%	.	.	.	.	.
O=C1CCCC2=C1C(c1ccccc1Cl)N=C(Nc1nc3ccccc3o1)N2 (centres undefined)	.	.	2%	.	.	.	.	.
Cc1oc(C)c2c(=O)ccc3c(c12)OC(N)=C(C#N)C3c1ccccc1 (centres undefined)	-2%	?	-6%	11%	-19%	?	.	.	RECQ1 inh-2=-12%
CCOC(=O)/C(=C/C=C1\Sc2cc(OCC)c(OCC)cc2N1CC)C(C)=O	-1%	10µM*	3%	?	-3%	-27%	?	45µM*
O=C(Nc1ccc(S(=O)(=O)Nc2nccs2)cc1)c1ccc(=O)[nH]c1	-28%	?	?	?	-29%	-16%	.	.	RECQ1 inh-2=?
COc1cccc(Nc2ncc3nc(-c4cc(F)cc(F)c4)c(=O)n(CCC#N)c3n2)c1	-5%	?	.	18%	.	.	.	.	RECQ1 inh-2=?
CCCCn1c(Cl)nc2c1c(=O)n(C)c(=O)n2C	1%	?	-1%	-3%	1%	-8%	.	.	RECQ1 inh-2=-8%
Cc1ccc(S(=O)(=O)N2CCc3nc(-c4ccccc4)c4c(c3C2)CO[C@@H](C)C4)cc1	1%[12.4 µM]	i[11.5 µM]	12%[12.3 µM]	-6%[12.4 µM]	.	9%[11.4 µM]	.	.
COc1ccc(C2/C=C\CN(C(=O)C3CCCCC3)C(C)C(=O)N2Cc2ccc(F)cc2)cc1 (centres undefined)	-5%	i	7%	-7%	.	.	.	.
Cc1ccc2nc(-c3ccccc3)cn2c1	4%	-4%	5%	1%	-4%	?	.	.
SMILES	BLM inh	RECQ1 inh-1	TDP1 inh	APE1 inh	L3MBTL1 block	KDM4E inh	RECQ1 inh conf	RECQ1 ADP FP	others
O=C(O)CCSc1nnc(COc2cccc3ccccc23)n1-c1cccc(Cl)c1	-1%	-5%	7%	3%	-1%	-9%	17%	-13%
CCN1/C(=C/c2ccc3cc(C)ccc3[n+]2C)Sc2ccc3sccc3c21	2%	-7%	0%	3%	-23%	-9%	.	.
COc1ccc2cnoc(=O)c2c1OC	-4%	-4%	8%	2%	.	?	.	.
COc1cc(Br)c(CCNC(=O)c2ccco2)cc1OC	-2%	?	-13%	20%	-5%[11.4 µM]	0%	.	.	RECQ1 inh-2=-8%
CCC(C)n1c(=O)c2sccc2n2c(CCCC(=O)N3CCN(c4ccccc4)CC3)nnc12 (centres undefined)	2%	.	3%	.	.	.	.	.
N#Cc1ccc(CS(=O)(=O)c2ccccc2)cc1	3%	0%	7%	17%	.	-1%	.	.
CCCCn1c(SCC(=O)c2ccc(O)c(O)c2)nc2ccsc2c1=O	-24%	22µM*	6%	-9%	-2%	?	.	.	RECQ1 inh-2=8.9µM*
COc1ccc2oc(=O)c(C(=O)N3CCN(c4ccc(C)cc4)CC3)cc2c1	-3%	.	3%	.	.	.	.	.
CCCCCCCCCCCCOCCOCCOCCOCCOCCOCCOCCOCCOCCO	-10%	-28%	8%	-7%	.	.	.	.

Bioassay records: PubChem BioAssay, National Center for Advancing Translational Sciences (NCATS)
